# Results taken from PubChem BioAssay AID1159580 (chemical genetic matrix, 2015).
# “And” between values parts separate entries of the source, which are not always exact repeats. Equal values may be shown once. Screen size: about 5,500 compounds; about 2,000 (36%) were called active. Not shown: some 18% with an inconclusive outcome. This is one part of the list. Values without a mark were called inactive. Rule as the data show it: active = normalized growth mostly below about 0.91 (no sharp cut-off); inconclusive = no clear call, values can overlap the other calls; inactive = mostly above about 0.92.
# Experiment: chemical genetic growth profiling, strain panel (AID 1159580);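 also: tested at 20 µM; growth read once vehicle control cultures reached saturation at 30 °C; 1 = growth at the plate median or of vehicle wells; lower values mean less growth of the strain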
# Details: S. cerevisiae deletion strains, growth OD
smiles,measurement,setting,value
COc1c(O)cc2oc3cc(O)c(CC=C(C)C)c(O)c3c(=O)c2c1CC=C(C)C,normalized growth,"locus YAL013W, strain DEP1, active compounds read low",0.346 (active)
same,normalized growth,"locus YAL021C, strain ccr4, active compounds read low",1
same,normalized growth,"locus YAL026C, strain drs2, active compounds read low",0.982
same,normalized growth,"locus YAL030W, strain snc1, active compounds read low",0.984
same,normalized growth,"locus YBR009C, strain hhf1, active compounds read low",0.983
same,normalized growth,"locus YBR021W, strain FUR4, active compounds read low",0.578 (active)
same,normalized growth,"locus YBR023C, strain chs3, active compounds read low",0.923
same,normalized growth,"locus YBR171W, strain sec66, active compounds read low",1.02
same,normalized growth,"locus YBR229C, strain ROT2, active compounds read low",0.913 (active)
same,normalized growth,"locus YBR231C, strain swc5, active compounds read low",0.851 (active)
same,normalized growth,"locus YBR279W, strain paf1, active compounds read low",0.968
same,normalized growth,"locus YCL011C, strain gbp2, active compounds read low",0.912
same,normalized growth,"locus YCL016C, strain dcc1, active compounds read low",0.957
same,normalized growth,"locus YCL029C, strain bik1, active compounds read low",0.773 (active)
same,normalized growth,"locus YCL061C, strain MRC1, active compounds read low",0.991
same,normalized growth,"locus YCL069W, strain vba3, active compounds read low",1.01
same,normalized growth,"locus YCR088W, strain abp1, active compounds read low",1
same,normalized growth,"locus YDL005C, strain med2, active compounds read low",1.05
same,normalized growth,"locus YDL035C, strain GPR1, active compounds read low",0.611 (active)
same,normalized growth,"locus YDL040C, strain nat1, active compounds read low",1
same,normalized growth,"locus YDL074C, strain BRE1, active compounds read low",0.242 (active)
same,normalized growth,"locus YDL101C, strain DUN1, active compounds read low",0.633 (active)
same,normalized growth,"locus YDL185W, strain tfp1, active compounds read low",0.916
same,normalized growth,"locus YDL192W, strain arf1, active compounds read low",0.579 (active)
same,normalized growth,"locus YDR001C, strain nth1, active compounds read low",1.01
same,normalized growth,"locus YDR069C, strain doa4, active compounds read low",0.89 (active)
same,normalized growth,"locus YDR101C, strain arx1, active compounds read low",0.799 (active)
same,normalized growth,"locus YDR137W, strain rgp1, active compounds read low",0.501 (active)
same,normalized growth,"locus YDR159W, strain sac3, active compounds read low",0.749 (active)
same,normalized growth,"locus YDR162C, strain NBP2, active compounds read low",0.543 (active)
same,normalized growth,"locus YDR195W, strain ref2",0.57 (active)
same,normalized growth,"locus YDR297W, strain sur2, active compounds read low",0.923
same,normalized growth,"locus YDR318W, strain mcm21, active compounds read low",0.79 (active)
same,normalized growth,"locus YDR334W, strain swr1, active compounds read low",0.999
same,normalized growth,"locus YDR335W, strain msn5, active compounds read low",0.957
same,normalized growth,"locus YDR388W, active compounds read low",0.833 (active)
same,normalized growth,"locus YDR392W, strain spt3, active compounds read low",0.673 (active)
same,normalized growth,"locus YDR502C, strain sam2, active compounds read low",0.771 (active)
same,normalized growth,"locus YEL003W, strain gim4, active compounds read low",0.937
same,normalized growth,"locus YEL037C, strain rad23, active compounds read low",1
same,normalized growth,"locus YEL061C, strain CIN8 (second series), active compounds read low",1.01
same,normalized growth,"locus YEL061C, strain CIN8, active compounds read low",0.68 (active)
same,normalized growth,"locus YER015W, strain faa2, active compounds read low",0.901 (active)
same,normalized growth,"locus YER016W, strain bim1, active compounds read low",0.969
same,normalized growth,"locus YER110C, active compounds read low",0.952
same,normalized growth,"locus YER111C, strain swi4, active compounds read low",1.02
same,normalized growth,"locus YER155C, strain BEM2 (second series), active compounds read low",0.704 (active)
same,normalized growth,"locus YER155C, strain BEM2, active compounds read low",0.388 (active)
same,normalized growth,"locus YER167W, strain BCK2, active compounds read low",0.792 (active)
same,normalized growth,"locus YFR010W, strain ubp6, active compounds read low",0.978
same,normalized growth,"locus YGL078C, strain dbp3, active compounds read low",0.878 (active)
same,normalized growth,"locus YGL086W, strain mad1, active compounds read low",0.681 (active)
same,normalized growth,"locus YGL167C, strain pmr1, active compounds read low",1.01
same,normalized growth,"locus YGL173C, strain kem1, active compounds read low",0.979
same,normalized growth,"locus YGL227W, strain vid30, active compounds read low",1
same,normalized growth,"locus YGL240W, strain doc1, active compounds read low",0.887
same,normalized growth,"locus YGL248W, strain PDE1, active compounds read low",0.67 (active)
same,normalized growth,"locus YGL253W, strain hxk2, active compounds read low",0.99
same,normalized growth,"locus YGR135W, strain pre9, active compounds read low",0.77 (active)
same,normalized growth,"locus YGR252W, strain gcn5, active compounds read low",0.833
same,normalized growth,"locus YHR013C, strain ard1, active compounds read low",0.985
same,normalized growth,"locus YHR027C, strain rpn1, active compounds read low",0.969
same,normalized growth,"locus YHR030C, strain SLT2, active compounds read low",0.538 (active) and 0.687 (active)
same,normalized growth,"locus YHR079C, strain IRE1 (second series), active compounds read low",0.918 (active)
same,normalized growth,"locus YHR079C, strain IRE1, active compounds read low",0.56 (active)
same,normalized growth,"locus YHR094C, strain hxt1, active compounds read low",0.901 (active)
same,normalized growth,"locus YHR129C, strain ARP1, active compounds read low",0.545 (active)
same,normalized growth,"locus YHR142W, strain chs7, active compounds read low",0.89
same,normalized growth,"locus YHR200W, strain rpn10, active compounds read low",0.78 (active)
same,normalized growth,"locus YIL066C, strain RNR3, active compounds read low",0.553 (active)
same,normalized growth,"locus YIL073C, strain SPO22, active compounds read low",0.695
same,normalized growth,"locus YIL125W, strain kgd1, active compounds read low",0.744 (active)
same,normalized growth,"locus YIR030C, strain dcg1, active compounds read low",0.867 (active)
same,normalized growth,"locus YJL092W, strain hpr5, active compounds read low",1
same,normalized growth,"locus YJL095W, strain BCK1, active compounds read low",0.307 (active) and 0.797 (active)
same,normalized growth,"locus YJL115W, strain asf1, active compounds read low",1.03
same,normalized growth,"locus YJL129C, strain trk1, active compounds read low",0.774 (active)
same,normalized growth,"locus YJL134W, strain LCB3, active compounds read low",0.833 (active)
same,normalized growth,"locus YJL154C, strain vps35, active compounds read low",1.04
same,normalized growth,"locus YJL164C, strain tpk1, active compounds read low",0.894 (active)
same,normalized growth,"locus YJL166W, strain qcr8, active compounds read low",0.819 (active)
same,normalized growth,"locus YJL168C, strain set2, active compounds read low",0.948
same,normalized growth,"locus YJL187C, strain SWE1 (second series), active compounds read low",0.518 (active)
same,normalized growth,"locus YJL187C, strain SWE1, active compounds read low",0.936
same,normalized growth,"locus YJR043C, strain POL32, active compounds read low",0.538 (active)
same,normalized growth,"locus YJR066W, strain TOR1, active compounds read low",0.891
same,normalized growth,"locus YKL009W, strain mrt4, active compounds read low",0.885
same,normalized growth,"locus YKL068W, active compounds read low",0.947
same,normalized growth,"locus YKL085W, strain MDH1 (second series), active compounds read low",0.724 (active)
same,normalized growth,"locus YKL085W, strain MDH1, active compounds read low",0.724 (active)
same,normalized growth,"locus YKL160W, strain elf1, active compounds read low",0.904
same,normalized growth,"locus YKL190W, strain CNB1, active compounds read low",0.548 (active)
same,normalized growth,"locus YKR001C, strain vps1, active compounds read low",0.365 (active)
same,normalized growth,"locus YKR026C, strain gcn3, active compounds read low",1
same,normalized growth,"locus YKR091W, strain srl3, active compounds read low",1.01
same,normalized growth,"locus YLL001W, strain dnm1, active compounds read low",0.963
same,normalized growth,"locus YLL026W, active compounds read low",1
same,normalized growth,"locus YLL041C, strain sdh2, active compounds read low",0.986
same,normalized growth,"locus YLR027C, strain aat2, active compounds read low",0.916 (active)
same,normalized growth,"locus YLR039C, strain RIC1, active compounds read low",0.263 (active)
same,normalized growth,"locus YLR058C, strain SHM2, active compounds read low",0.642 (active)
same,normalized growth,"locus YLR102C, strain apc9, active compounds read low",0.93
same,normalized growth,"locus YLR113W, strain HOG1, active compounds read low",0.426 (active)
same,normalized growth,"locus YLR258W, strain gsy2, active compounds read low",0.939
same,normalized growth,"locus YLR262C, strain YPT6 (second series), active compounds read low",0.667 (active)
same,normalized growth,"locus YLR262C, strain YPT6, active compounds read low",0.399 (active)
same,normalized growth,"locus YLR268W, strain sec22, active compounds read low",0.704 (active)
same,normalized growth,"locus YLR320W, strain mms22, active compounds read low",0.843 (active)
same,normalized growth,"locus YLR330W, strain CHS5, active compounds read low",0.534 (active)
same,normalized growth,"locus YLR342W, strain FKS1 (second series), active compounds read low",0.591 (active)
same,normalized growth,"locus YLR342W, strain FKS1, active compounds read low",0.944
same,normalized growth,"locus YLR357W, strain rsc2, active compounds read low",0.957
same,normalized growth,"locus YLR370C, strain arc18, active compounds read low",0.982
same,normalized growth,"locus YLR371W, strain rom2, active compounds read low",0.358 (active)
same,normalized growth,"locus YLR384C, strain iki3, active compounds read low",0.983
same,normalized growth,"locus YLR418C, strain cdc73, active compounds read low",0.259 (active)
same,normalized growth,"locus YML016C, strain PPZ1, active compounds read low",0.674 (active)
same,normalized growth,"locus YML032C, strain rad52, active compounds read low",0.838 (active)
same,normalized growth,"locus YML124C, strain tub3, active compounds read low",0.938
same,normalized growth,"locus YMR058W, strain fet3, active compounds read low",0.9 (active)
same,normalized growth,"locus YMR078C, strain ctf18, active compounds read low",0.903 (active)
same,normalized growth,"locus YMR125W, strain sto1, active compounds read low",1.01
same,normalized growth,"locus YMR129W, active compounds read low",0.974
same,normalized growth,"locus YMR205C, strain PFK2, active compounds read low",0.822 (active)
same,normalized growth,"locus YMR223W, strain ubp8, active compounds read low",0.786 (active)
same,normalized growth,"locus YMR231W, strain pep5, active compounds read low",1
same,normalized growth,"locus YMR263W, strain SAP30, active compounds read low",0.726 (active)
same,normalized growth,"locus YMR307W, strain GAS1, active compounds read low",0.474 (active)
same,normalized growth,"locus YNL067W, strain RPL9B, active compounds read low",0.719 (active)
same,normalized growth,"locus YNL071W, strain lat1, active compounds read low",0.562 (active)
same,normalized growth,"locus YNL153C, strain GIM3, active compounds read low",0.625 (active)
same,normalized growth,"locus YNL183C, strain NPR1, active compounds read low",0.887
same,normalized growth,"locus YNL209W, strain ssb2, active compounds read low",0.968
same,normalized growth,"locus YNL233W, strain BNI4, active compounds read low",0.51 (active)
same,normalized growth,"locus YNL248C, strain rpa49, active compounds read low",0.994
same,normalized growth,"locus YNL250W, strain rad50, active compounds read low",0.862 (active)
same,normalized growth,"locus YNL271C, strain bni1, active compounds read low",0.883 (active)
same,normalized growth,"locus YNL298W, strain CLA4, active compounds read low",0.831 (active)
same,normalized growth,"locus YNL307C, strain MCK1, active compounds read low",0.385 (active)
same,normalized growth,"locus YNL322C, strain KRE1 (second series), active compounds read low",0.995
same,normalized growth,"locus YNR049C, strain mso1, active compounds read low",0.967
same,normalized growth,"locus YNR052C, strain pop2, active compounds read low",0.781 (active)
same,normalized growth,"locus YOL006C, strain TOP1, active compounds read low",0.279 (active)
same,normalized growth,"locus YOL012C, strain htz1",0.271
same,normalized growth,"locus YOL147C, strain pex11, active compounds read low",0.694 (active)
same,normalized growth,"locus YOR001W, strain rrp6, active compounds read low",0.916
same,normalized growth,"locus YOR061W, strain CKA2, active compounds read low",0.707 (active)
same,normalized growth,"locus YOR069W, strain VPS5, active compounds read low",0.735 (active)
same,normalized growth,"locus YOR070C, strain gyp1, active compounds read low",0.95
same,normalized growth,"locus YOR080W, strain dia2, active compounds read low",0.984
same,normalized growth,"locus YOR083W, strain WHI5, active compounds read low",0.941
same,normalized growth,"locus YOR106W, strain vam3, active compounds read low",0.916
same,normalized growth,"locus YOR136W, strain idh2, active compounds read low",0.899 (active)
same,normalized growth,"locus YOR144C, strain elg1, active compounds read low",0.755 (active)
same,normalized growth,"locus YOR184W, strain ser1, active compounds read low",0.331 (active)
same,normalized growth,"locus YOR231W, strain MKK1, active compounds read low",0.531 (active)
same,normalized growth,"locus YOR265W, strain rbl2, active compounds read low",0.964
same,normalized growth,"locus YOR270C, strain vph1, active compounds read low",0.881
same,normalized growth,"locus YOR290C, strain snf2, active compounds read low",0.912
same,normalized growth,"locus YOR316C, strain cot1, active compounds read low",0.927
same,normalized growth,"locus YPL051W, strain arl3, active compounds read low",0.782 (active)
same,normalized growth,"locus YPL055C, strain LGE1, active compounds read low",0.274 (active)
same,normalized growth,"locus YPL078C, strain atp4, active compounds read low",0.991
same,normalized growth,"locus YPL106C, strain sse1, active compounds read low",0.856
same,normalized growth,"locus YPL240C, strain hsp82, active compounds read low",0.951
same,normalized growth,"locus YPL256C, strain CLN2, active compounds read low",0.741 (active)
same,normalized growth,"locus YPR119W, strain clb2, active compounds read low",0.931
same,normalized growth,"locus YPR141C, strain kar3, active compounds read low",0.96
same,normalized growth,"locus YPR163C, strain tif3, active compounds read low",0.544 (active)
same,normalized growth,"locus YPR167C, strain met16, active compounds read low",0.786 (active)
same,normalized growth,"strain wtn01, active compounds read low",0.697 (active)
